Values joined by “and” are separate entries in the source; they are usually repeats but may differ in a detail not shown here. Identical values can stand only once. This is part of a sample that, as a whole, favours compounds with a hit. Of some 79,000 tested, about 15% had one in any assay. Some compounds were tested as several samples or in several runs, with calls that do not always agree. Active and inactive are the calls of the source. Rule as the data show it: active = growth inhibition above about 70%; inactive = the rest.
Key:
[1] = NCI Yeast Anticancer Drug Screen. Data for the rad52 strain (AID 147);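 also: 0% = growth of vehicle-treated control cultures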; details: S. cerevisiae rad52 mutant growth inhibition, stronger effect = higher value
Summary of the method: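 Yeast strain carrying a DNA damage repair alteration was exposed to test compounds. Growth inhibition was measured relative to vehicle-treated controls.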

[2] = NCI Yeast Anticancer Drug Screen. Data for the wt1 strain (AID 149);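 also: 0% = growth of vehicle-treated wt1 cultures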; details: S. cerevisiae wt1 strain (SPY 50644) growth inhibition, stronger effect = higher value
Summary of the method: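 wt1 strain grown with compound or vehicle; inhibition taken from the growth difference.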

[3] = NCI Yeast Anticancer Drug Screen. Data for the rad50EPP+ strain (AID 151);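 also: 0% = growth of vehicle-treated control cultures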; details: S. cerevisiae rad50 mutant strain, stronger effect = higher value
Summary of the method: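 Yeast strain carrying rad50 alteration (rad50EPP+) exposed to compounds; growth inhibition measured relative to vehicle-treated controls.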

[4] = NCI Yeast Anticancer Drug Screen. Data for the mgt1 strain (AID 153); details: S. cerevisiae mgt1 mutant growth inhibition, stronger effect = higher value
Summary of the method: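 Yeast mgt1 strain (DNA repair/cell-cycle alteration panel) exposed to compounds; growth inhibition measured relative to vehicle-treated controls.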

[5] = NCI Yeast Anticancer Drug Screen. Data for the rad50 strain (AID 155);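 also: 0% = growth of vehicle-only cultures of the same strain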; details: S. cerevisiae rad50 strain growth inhibition, stronger effect = higher value
Summary of the method: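 DNA repair mutant yeast, compound exposure, growth read-out; inhibition is taken relative to vehicle.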

[6] = NCI Yeast Anticancer Drug Screen. Data for the mec2-1 strain (AID 157); details: S. cerevisiae mec2-1 strain, stronger effect = higher value
Summary of the method: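 mec2-1 yeast strain, carrying an alteration in DNA damage repair or cell cycle control, was exposed to compounds; growth inhibition was measured relative to vehicle-treated controls.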

[7] = NCI Yeast Anticancer Drug Screen. Data for the rad14 strain (AID 159);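 also: 0% = growth of vehicle-treated control cultures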; details: S. cerevisiae rad14 strain growth inhibition, stronger effect = higher value
Summary of the method: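 DNA repair-defective yeast, compound-exposed; % growth inhibition derived by comparison with vehicle-treated controls.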

[8] = NCI Yeast Anticancer Drug Screen. Data for the sgs1 mgt1 strain (AID 161);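 also: 0% = growth of cultures given vehicle only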; details: S. cerevisiae sgs1 mgt1 strain, stronger effect = higher value
Summary of the method: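 Percent growth inhibition was derived by comparing compound-exposed mutant yeast with vehicle-exposed cultures. The strain carries alterations in DNA damage repair.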

[9] = NCI Yeast Anticancer Drug Screen. Data for the CLN2oe strain (AID 163);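 also: 0% = growth of vehicle-only control cultures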; details: S. cerevisiae CLN2oe strain, stronger effect = higher value
Summary of the method: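 Yeast cells carrying a defined cell-cycle control alteration were exposed to test compounds. Growth inhibition was scored against vehicle-treated control cultures.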

[10] = NCI Yeast Anticancer Drug Screen. Data for the cln2 rad14 strain (AID 165);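 also: 0% = growth equal to vehicle treated cultures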; details: S. cerevisiae cln2 rad14 strain, stronger effect = higher value
Summary of the method: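 Yeast carrying cln2 and rad14 alterations (cell cycle control and DNA damage repair) were exposed to compounds. Growth inhibition was measured against vehicle-treated controls.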

[11] = NCI Yeast Anticancer Drug Screen. Data for the bub3 strain (AID 167); details: S. cerevisiae bub3 mutant strain, stronger effect = higher value
Summary of the method: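 In this screen, a yeast mutant lacking normal mitotic checkpoint function is challenged with compound. Relative growth versus vehicle gives the inhibition value.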

[12] = NCI Yeast Anticancer Drug Screen. Data for the wt2 strain (AID 169);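 also: 0% = growth of vehicle-treated yeast cultures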; details: S. cerevisiae wt2 strain growth inhibition, stronger effect = higher value
Summary of the method: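 Yeast cells were exposed to test compounds, and growth inhibition was measured relative to vehicle-treated controls.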

[13] = NCI Yeast Anticancer Drug Screen. Data for the mlh1 strain (AID 171);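 also: 0% = growth of vehicle-treated control cultures of the same strain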; details: S. cerevisiae mlh1 strain growth inhibition, stronger effect = higher value
Summary of the method: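 Yeast carrying a defined genetic alteration in DNA damage repair or cell cycle control were exposed to test compounds. Growth inhibition was measured relative to vehicle-treated controls.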

[14] = NCI Yeast Anticancer Drug Screen. Data for the sgs1 strain (AID 173);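 also: 0% = growth of vehicle-only control cultures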; details: S. cerevisiae sgs1 mutant, stronger effect = higher value
Summary of the method: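 Yeast mutant strains carrying defined defects in DNA damage repair or cell cycle control were exposed to test compounds. Growth inhibition was scored against vehicle-treated controls.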

[15] = NCI Yeast Anticancer Drug Screen. Data for the rad18 strain (AID 177); details: S. cerevisiae rad18 mutant growth inhibition, stronger effect = higher value
Summary of the method: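 Yeast carrying a defined DNA damage repair alteration were exposed to compounds. Growth inhibition was expressed relative to vehicle-treated controls.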

[16] = at 5.0 µM (retest, dose inferred, filed as 0.5)
[17] = at 50.0 µM (retest, dose inferred, filed as 5.0)

With OC1(c2ccccc2)CCCc2ccc(Cl)cc21 (stereo not given) the growth inhibition ([1]; at 1.2 µM) was 1% (inactive), the growth inhibition ([1]; at 3.7 µM) was 2% (inactive) and the growth inhibition ([1]; at 11.0 µM) was 0% (inactive). The growth inhibition ([1]; at 33.0 µM) was 42% (inactive), the growth inhibition ([1]; at 100.0 µM) was 99% (active) and the growth inhibition ([2]; at 1.2 µM) was -1% (inactive). The growth inhibition ([2]; at 3.7 µM) was -2% (inactive), the growth inhibition ([2]; at 11.0 µM) was -8% (inactive) and the growth inhibition ([2]; at 33.0 µM) was -4% (inactive). The growth inhibition ([2]; at 100.0 µM) was 98% (active), the growth inhibition ([3]; at 1.2 µM) was 3% (inactive) and the growth inhibition ([3]; at 3.7 µM) was 7% (inactive). For the same compound, the growth inhibition ([3]; at 11.0 µM) was 13% (inactive), the growth inhibition ([3]; at 33.0 µM) was 20% (inactive) and the growth inhibition ([3]; at 100.0 µM) was 74% (active). The growth inhibition ([4]; at 1.2 µM) was -10% (inactive), the growth inhibition ([4]; at 3.7 µM) was -15% (inactive) and the growth inhibition ([4]; at 11.0 µM) was -2% (inactive). The growth inhibition ([4]; at 33.0 µM) was 5% (inactive), the growth inhibition ([4]; at 100.0 µM) was 99% (active) and the growth inhibition ([5]; at 1.2 µM) was -3% (inactive). For the same compound, the growth inhibition ([5]; at 3.7 µM) was 1% (inactive), the growth inhibition [5, 16] was 10% (inactive) and the growth inhibition ([5]; at 11.0 µM) was -2% (inactive). For the same compound, the growth inhibition ([5]; at 33.0 µM) was 50% (inactive), the growth inhibition [5, 17] was 28% (inactive) and the growth inhibition ([5]; at 50.0 µM) was 57.2% (inactive). The growth inhibition ([5]; at 100.0 µM) was 99% (active), the growth inhibition ([6]; at 1.2 µM) was 2% (inactive) and the growth inhibition ([6]; at 3.7 µM) was 5% (inactive). The growth inhibition [6, 16] was 1% (inactive), the growth inhibition ([6]; at 11.0 µM) was 0% (inactive) and the growth inhibition ([6]; at 33.0 µM) was 31% (inactive). For the same compound, the growth inhibition [6, 17] was 11% (inactive), the growth inhibition ([6]; at 50.0 µM) was 50.2% (inactive) and the growth inhibition ([6]; at 100.0 µM) was 99% (active). For the same compound, the growth inhibition ([7]; at 1.2 µM) was 1% (inactive), the growth inhibition ([7]; at 3.7 µM) was -1% (inactive) and the growth inhibition ([7]; at 11.0 µM) was -1% (inactive). For the same compound, the growth inhibition ([7]; at 33.0 µM) was 17% (inactive), the growth inhibition ([7]; at 100.0 µM) was 99% (active) and the growth inhibition [8, 16] was -3% (inactive). For the same compound, the growth inhibition [8, 17] was 4% (inactive), the growth inhibition ([8]; at 50.0 µM) was 56.2% (inactive) and the growth inhibition ([9]; at 1.2 µM) was 1% (inactive). For the same compound, the growth inhibition ([9]; at 3.7 µM) was 0% (inactive), the growth inhibition ([9]; at 11.0 µM) was -17% (inactive) and the growth inhibition ([9]; at 33.0 µM) was 20% (inactive). For the same compound, the growth inhibition ([9]; at 100.0 µM) was 99% (active), the growth inhibition [10, 16] was 3% (inactive) and the growth inhibition [10, 17] was 13% (inactive). The growth inhibition ([10]; at 50.0 µM) was 11.1% (inactive), the growth inhibition ([11]; at 1.2 µM) was -2% (inactive) and the growth inhibition ([11]; at 3.7 µM) was -10% (inactive). The growth inhibition [11, 16] was -3% (inactive), the growth inhibition ([11]; at 11.0 µM) was -14% (inactive) and the growth inhibition ([11]; at 33.0 µM) was -17% (inactive). The growth inhibition [11, 17] was -13% (inactive), the growth inhibition ([11]; at 50.0 µM) was -16.4% (inactive) and the growth inhibition ([11]; at 100.0 µM) was 98% (active). The growth inhibition ([12]; at 1.2 µM) was 0% (inactive), the growth inhibition ([12]; at 3.7 µM) was -2% (inactive) and the growth inhibition ([12]; at 11.0 µM) was -7% (inactive). The growth inhibition ([12]; at 33.0 µM) was 7% (inactive), the growth inhibition ([12]; at 100.0 µM) was 99% (active) and the growth inhibition ([13]; at 1.2 µM) was 1% (inactive). For the same compound, the growth inhibition ([13]; at 3.7 µM) was 3% (inactive), the growth inhibition ([13]; at 11.0 µM) was 0% (inactive) and the growth inhibition ([13]; at 33.0 µM) was 30% (inactive). For the same compound, the growth inhibition ([13]; at 100.0 µM) was 99% (active), the growth inhibition ([14]; at 1.2 µM) was 0% (inactive) and the growth inhibition ([14]; at 3.7 µM) was 0% (inactive). The growth inhibition ([14]; at 11.0 µM) was 0% (inactive), the growth inhibition ([14]; at 33.0 µM) was 33% (inactive) and the growth inhibition ([14]; at 100.0 µM) was 99% (active). The growth inhibition ([15]; at 1.2 µM) was 0% (inactive), the growth inhibition ([15]; at 3.7 µM) was 4% (inactive) and the growth inhibition ([15]; at 11.0 µM) was 3% (inactive). For the same compound, the growth inhibition ([15]; at 33.0 µM) was 40% (inactive) and the growth inhibition ([15]; at 100.0 µM) was 99% (active).

In the case of c1ccc2[nH]c(-c3cscn3)nc2c1, the growth inhibition ([1]; at 1.2 µM) is reported as -3% (inactive), the growth inhibition ([1]; at 3.7 µM) is reported as -3% (inactive) and the growth inhibition ([1]; at 11.0 µM) is reported as -3% (inactive). The growth inhibition ([1]; at 33.0 µM) was 2% (inactive), the growth inhibition ([1]; at 100.0 µM) was -1% (inactive) and the growth inhibition ([2]; at 1.2 µM) was -1% (inactive). For the same compound, the growth inhibition ([2]; at 3.7 µM) was -3% (inactive), the growth inhibition ([2]; at 11.0 µM) was -2% (inactive) and the growth inhibition ([2]; at 33.0 µM) was -5% (inactive). For the same compound, the growth inhibition ([2]; at 100.0 µM) was -4% (inactive), the growth inhibition ([3]; at 1.2 µM) was 0% (inactive) and the growth inhibition ([3]; at 3.7 µM) was 0% (inactive). The growth inhibition ([3]; at 11.0 µM) was 3% (inactive), the growth inhibition ([3]; at 33.0 µM) was 16% (inactive) and the growth inhibition ([3]; at 100.0 µM) was 29% (inactive). For the same compound, the growth inhibition ([4]; at 1.2 µM) was -2% (inactive), the growth inhibition ([4]; at 3.7 µM) was -2% (inactive) and the growth inhibition ([4]; at 11.0 µM) was -5% (inactive). For the same compound, the growth inhibition ([4]; at 33.0 µM) was -5% (inactive), the growth inhibition ([4]; at 100.0 µM) was -7% (inactive) and the growth inhibition ([5]; at 1.2 µM) was -2% (inactive). The growth inhibition ([5]; at 3.7 µM) was 3% (inactive), the growth inhibition [5, 16] was -19% (inactive) and the growth inhibition ([5]; at 11.0 µM) was -1% (inactive). The growth inhibition ([5]; at 33.0 µM) was 4% (inactive), the growth inhibition [5, 17] was -2% (inactive) and the growth inhibition ([5]; at 50.0 µM) was -4.2% (inactive) and 39.9% (inactive). For the same compound, the growth inhibition ([5]; at 100.0 µM) was 11% (inactive), the growth inhibition ([6]; at 1.2 µM) was -2% (inactive) and the growth inhibition ([6]; at 3.7 µM) was -8% (inactive). For the same compound, the growth inhibition [6, 16] was -12% (inactive), the growth inhibition ([6]; at 11.0 µM) was -3% (inactive) and the growth inhibition ([6]; at 33.0 µM) was -6% (inactive). The growth inhibition [6, 17] was 4% (inactive), the growth inhibition ([6]; at 50.0 µM) was 7.6% (inactive) and 38.2% (inactive) and the growth inhibition ([6]; at 100.0 µM) was -8% (inactive). For the same compound, the growth inhibition ([7]; at 1.2 µM) was -4% (inactive), the growth inhibition ([7]; at 3.7 µM) was -5% (inactive) and the growth inhibition ([7]; at 11.0 µM) was -3% (inactive). The growth inhibition ([7]; at 33.0 µM) was -5% (inactive), the growth inhibition ([7]; at 100.0 µM) was -2% (inactive) and the growth inhibition [8, 16] was -3% (inactive). For the same compound, the growth inhibition [8, 17] was 13% (inactive), the growth inhibition ([8]; at 50.0 µM) was -4% (inactive) and -3% (inactive) and the growth inhibition ([9]; at 1.2 µM) was -7% (inactive). The growth inhibition ([9]; at 3.7 µM) was -3% (inactive), the growth inhibition ([9]; at 11.0 µM) was -7% (inactive) and the growth inhibition ([9]; at 33.0 µM) was -11% (inactive). The growth inhibition ([9]; at 100.0 µM) was -19% (inactive), the growth inhibition [10, 16] was -25% (inactive) and the growth inhibition [10, 17] was -24% (inactive). The growth inhibition ([10]; at 50.0 µM) was -19.7% (inactive) and 32.1% (inactive), the growth inhibition ([11]; at 1.2 µM) was 6% (inactive) and the growth inhibition ([11]; at 3.7 µM) was 8% (inactive). The growth inhibition [11, 16] was 5% (inactive), the growth inhibition ([11]; at 11.0 µM) was 12% (inactive) and the growth inhibition ([11]; at 33.0 µM) was 36% (inactive). The growth inhibition [11, 17] was 56% (inactive), the growth inhibition ([11]; at 50.0 µM) was 33.4% (inactive) and 84.8% (active) and the growth inhibition ([11]; at 100.0 µM) was 70% (active).
